Measured values: PubChem BioAssay AID1159580 (chemical genetic matrix, 2015)
Among all 5,500 compounds or so, about 2,000 (36%) were called active. Inconclusive results (about 18%) are left out. Rule as the data show it: active = normalized growth mostly below about 0.91 (no sharp cut-off); inconclusive = no clear call, values can overlap the other calls; inactive = mostly above about 0.92. The list shows a part of the results.

Assay: chemical genetic growth profiling, strain panel (AID 1159580);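 also: tested at 20 µM; growth read once vehicle control cultures reached saturation at 30 °C; 1 = growth at the plate median or of vehicle wells; lower values mean less growth of the strain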
Settings: growth OD

Measured: normalized growth

COc1ccc(NS(=O)(=O)c2ccc(N)cc2)nn1
inactive: S. cerevisiae deletion strains, locus YKL009W, strain mrt4, active compounds read low 1 | S. cerevisiae deletion strains, locus YKL068W, active compounds read low 0.997 | S. cerevisiae deletion strains, locus YKL085W, strain MDH1 (second series), active compounds read low 0.999 | S. cerevisiae deletion strains, locus YKL085W, strain MDH1, active compounds read low 0.999 | S. cerevisiae deletion strains, locus YKL160W, strain elf1, active compounds read low 0.984 | S. cerevisiae deletion strains, locus YKL190W, strain CNB1, active compounds read low 1.02 | S. cerevisiae deletion strains, locus YKR001C, strain vps1, active compounds read low 0.985 | S. cerevisiae deletion strains, locus YKR026C, strain gcn3, active compounds read low 1.01 | S. cerevisiae deletion strains, locus YKR091W, strain srl3, active compounds read low 0.993 | S. cerevisiae deletion strains, locus YLL001W, strain dnm1, active compounds read low 0.967 | S. cerevisiae deletion strains, locus YLL026W, active compounds read low 0.997 | S. cerevisiae deletion strains, locus YLL041C, strain sdh2, active compounds read low 0.993 | S. cerevisiae deletion strains, locus YLR027C, strain aat2, active compounds read low 1 | S. cerevisiae deletion strains, locus YLR039C, strain RIC1, active compounds read low 1.01 | S. cerevisiae deletion strains, locus YLR058C, strain SHM2, active compounds read low 1.03 | S. cerevisiae deletion strains, locus YLR102C, strain apc9, active compounds read low 0.986 | S. cerevisiae deletion strains, locus YLR113W, strain HOG1, active compounds read low 1.01 | S. cerevisiae deletion strains, locus YLR221C, strain rsa3, active compounds read low 0.989 | S. cerevisiae deletion strains, locus YLR258W, strain gsy2, active compounds read low 0.971 | S. cerevisiae deletion strains, locus YLR262C, strain YPT6 (second series), active compounds read low 1.02 | S. cerevisiae deletion strains, locus YLR262C, strain YPT6, active compounds read low 1.06 | S. cerevisiae deletion strains, locus YLR268W, strain sec22, active compounds read low 0.99 | S. cerevisiae deletion strains, locus YLR320W, strain mms22, active compounds read low 0.961 | S. cerevisiae deletion strains, locus YLR330W, strain CHS5, active compounds read low 1.01 | S. cerevisiae deletion strains, locus YLR342W, strain FKS1 (second series), active compounds read low 1.01 | S. cerevisiae deletion strains, locus YLR342W, strain FKS1, active compounds read low 0.963 | S. cerevisiae deletion strains, locus YLR357W, strain rsc2, active compounds read low 0.945 | S. cerevisiae deletion strains, locus YLR370C, strain arc18, active compounds read low 0.999 | S. cerevisiae deletion strains, locus YLR371W, strain rom2, active compounds read low 0.983 | S. cerevisiae deletion strains, locus YLR384C, strain iki3, active compounds read low 1.02 | S. cerevisiae deletion strains, locus YLR418C, strain cdc73, active compounds read low 1 | S. cerevisiae deletion strains, locus YML016C, strain PPZ1, active compounds read low 1.02 | S. cerevisiae deletion strains, locus YML032C, strain rad52, active compounds read low 0.994 | S. cerevisiae deletion strains, locus YML120C, strain ndi1, active compounds read low 1 | S. cerevisiae deletion strains, locus YML124C, strain tub3, active compounds read low 0.994 | S. cerevisiae deletion strains, locus YMR058W, strain fet3, active compounds read low 1.01 | S. cerevisiae deletion strains, locus YMR078C, strain ctf18, active compounds read low 0.997 | S. cerevisiae deletion strains, locus YMR125W, strain sto1, active compounds read low 1.01 | S. cerevisiae deletion strains, locus YMR129W, active compounds read low 0.989 | S. cerevisiae deletion strains, locus YMR205C, strain PFK2, active compounds read low 0.986 | S. cerevisiae deletion strains, locus YMR223W, strain ubp8, active compounds read low 0.99 | S. cerevisiae deletion strains, locus YMR231W, strain pep5, active compounds read low 0.994 | S. cerevisiae deletion strains, locus YMR307W, strain GAS1, active compounds read low 1.01 | S. cerevisiae deletion strains, locus YNL067W, strain RPL9B, active compounds read low 1.03 | S. cerevisiae deletion strains, locus YNL071W, strain lat1, active compounds read low 1 | S. cerevisiae deletion strains, locus YNL128W, strain TEP1, active compounds read low 1.02 | S. cerevisiae deletion strains, locus YNL153C, strain GIM3, active compounds read low 1.04 | S. cerevisiae deletion strains, locus YNL183C, strain NPR1, active compounds read low 0.935 | S. cerevisiae deletion strains, locus YNL209W, strain ssb2, active compounds read low 1.01 | S. cerevisiae deletion strains, locus YNL233W, strain BNI4, active compounds read low 1.03 | S. cerevisiae deletion strains, locus YNL248C, strain rpa49, active compounds read low 0.994 | S. cerevisiae deletion strains, locus YNL250W, strain rad50, active compounds read low 0.984 | S. cerevisiae deletion strains, locus YNL271C, strain bni1, active compounds read low 0.983 | S. cerevisiae deletion strains, locus YNL298W, strain CLA4, active compounds read low 0.981 | S. cerevisiae deletion strains, locus YNL307C, strain MCK1, active compounds read low 0.993 | S. cerevisiae deletion strains, locus YNL322C, strain KRE1 (second series), active compounds read low 0.974 | S. cerevisiae deletion strains, locus YNR049C, strain mso1, active compounds read low 0.999 | S. cerevisiae deletion strains, locus YNR052C, strain pop2, active compounds read low 0.987 | S. cerevisiae deletion strains, locus YOL006C, strain TOP1, active compounds read low 1.09 | S. cerevisiae deletion strains, locus YOL012C, strain htz1 1.23 | S. cerevisiae deletion strains, locus YOL147C, strain pex11, active compounds read low 0.99 | S. cerevisiae deletion strains, locus YOR001W, strain rrp6, active compounds read low 1 | S. cerevisiae deletion strains, locus YOR061W, strain CKA2, active compounds read low 1.02 | S. cerevisiae deletion strains, locus YOR069W, strain VPS5, active compounds read low 1.01 | S. cerevisiae deletion strains, locus YOR070C, strain gyp1, active compounds read low 1 | S. cerevisiae deletion strains, locus YOR080W, strain dia2, active compounds read low 1 | S. cerevisiae deletion strains, locus YOR083W, strain WHI5, active compounds read low 0.947 | S. cerevisiae deletion strains, locus YOR106W, strain vam3, active compounds read low 1 | S. cerevisiae deletion strains, locus YOR136W, strain idh2, active compounds read low 0.996 | S. cerevisiae deletion strains, locus YOR144C, strain elg1, active compounds read low 0.992 | S. cerevisiae deletion strains, locus YOR184W, strain ser1, active compounds read low 0.996 | S. cerevisiae deletion strains, locus YOR231W, strain MKK1, active compounds read low 0.998 | S. cerevisiae deletion strains, locus YOR265W, strain rbl2, active compounds read low 1 | S. cerevisiae deletion strains, locus YOR270C, strain vph1, active compounds read low 1.05 | S. cerevisiae deletion strains, locus YOR290C, strain snf2, active compounds read low 0.991 | S. cerevisiae deletion strains, locus YOR316C, strain cot1, active compounds read low 0.985 | S. cerevisiae deletion strains, locus YPL051W, strain arl3, active compounds read low 0.976 | S. cerevisiae deletion strains, locus YPL055C, strain LGE1, active compounds read low 1.07 | S. cerevisiae deletion strains, locus YPL078C, strain atp4, active compounds read low 0.994 | S. cerevisiae deletion strains, locus YPL106C, strain sse1, active compounds read low 0.96 | S. cerevisiae deletion strains, locus YPL240C, strain hsp82, active compounds read low 1 | S. cerevisiae deletion strains, locus YPL241C, strain CIN2, active compounds read low 1.01 | S. cerevisiae deletion strains, locus YPL256C, strain CLN2, active compounds read low 0.985 | S. cerevisiae deletion strains, locus YPR119W, strain clb2, active compounds read low 0.997 | S. cerevisiae deletion strains, locus YPR141C, strain kar3, active compounds read low 0.988 | S. cerevisiae deletion strains, locus YPR163C, strain tif3, active compounds read low 0.99 | S. cerevisiae deletion strains, locus YPR167C, strain met16, active compounds read low 0.992 | S. cerevisiae deletion strains, strain wtn01, active compounds read low 0.986 | S. cerevisiae strains, strain wild type, active compounds read low 1.01
